Measured values from PubChem BioAssay AID1159580 (chemical genetic matrix, 2015).
Screen size: about 5,500 compounds; about 2,000 (36%) were called active. About 18% were inconclusive and are not listed. Some of the results follow. A number with no mark means an inactive call. No stated cut-off is given here; in the data, active means normalized growth mostly below about 0.91 (no sharp cut-off); inconclusive means no clear call, values can overlap the other calls; inactive means mostly above about 0.92.

Test: chemical genetic growth profiling, strain panel (AID 1159580);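 further: tested at 20 µM; growth read once vehicle control cultures reached saturation at 30 °C; 1 = growth at the plate median or of vehicle wells; lower values mean less growth of the strain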
Conditions: S. cerevisiae deletion strains, growth OD

Compound: CC1(C)CC[C@]2(C(=O)O)CC[C@]3(C)C(=CCC4[C@@]5(C)CC[C@@H](O)C(C)(C)C5CC[C@]43C)C2C1 (some centres undefined)
- normalized growth (locus YJR066W, strain TOR1, active compounds read low): 0.982
- normalized growth (locus YKL009W, strain mrt4, active compounds read low): 1.45 [resistant] (active)
- normalized growth (locus YKL068W, active compounds read low): 1.21 [resistant] (active)
- normalized growth (locus YKL085W, strain MDH1 (second series), active compounds read low): 1.09 [resistant] (active)
- normalized growth (locus YKL085W, strain MDH1, active compounds read low): 1.09 [resistant] (active)
- normalized growth (locus YKL160W, strain elf1, active compounds read low): 1.02
- normalized growth (locus YKL190W, strain CNB1, active compounds read low): 1.02
- normalized growth (locus YKR001C, strain vps1, active compounds read low): 0.993
- normalized growth (locus YKR026C, strain gcn3, active compounds read low): 1.02
- normalized growth (locus YKR091W, strain srl3, active compounds read low): 1.02
- normalized growth (locus YLL001W, strain dnm1, active compounds read low): 1.01
- normalized growth (locus YLL026W, active compounds read low): 1.02
- normalized growth (locus YLL041C, strain sdh2, active compounds read low): 1.02
- normalized growth (locus YLR027C, strain aat2, active compounds read low): 1.01
- normalized growth (locus YLR039C, strain RIC1, active compounds read low): 1.11
- normalized growth (locus YLR058C, strain SHM2, active compounds read low): 1.02
- normalized growth (locus YLR102C, strain apc9, active compounds read low): 1.02
- normalized growth (locus YLR113W, strain HOG1, active compounds read low): 0.951
- normalized growth (locus YLR221C, strain rsa3, active compounds read low): 1
- normalized growth (locus YLR258W, strain gsy2, active compounds read low): 1.01
- normalized growth (locus YLR262C, strain YPT6 (second series), active compounds read low): 0.984
- normalized growth (locus YLR262C, strain YPT6, active compounds read low): 1.1
- normalized growth (locus YLR268W, strain sec22, active compounds read low): 0.986
- normalized growth (locus YLR320W, strain mms22, active compounds read low): 1.01
- normalized growth (locus YLR342W, strain FKS1 (second series), active compounds read low): 0.964
- normalized growth (locus YLR342W, strain FKS1, active compounds read low): 1.01
- normalized growth (locus YLR357W, strain rsc2, active compounds read low): 1.03
- normalized growth (locus YLR370C, strain arc18, active compounds read low): 1
- normalized growth (locus YLR371W, strain rom2, active compounds read low): 0.992
- normalized growth (locus YLR384C, strain iki3, active compounds read low): 1.02
- normalized growth (locus YLR418C, strain cdc73, active compounds read low): 1.09
- normalized growth (locus YML016C, strain PPZ1, active compounds read low): 1.01
- normalized growth (locus YML032C, strain rad52, active compounds read low): 0.991
- normalized growth (locus YML120C, strain ndi1, active compounds read low): 1.01
- normalized growth (locus YML124C, strain tub3, active compounds read low): 1.01
- normalized growth (locus YMR058W, strain fet3, active compounds read low): 1.02
- normalized growth (locus YMR078C, strain ctf18, active compounds read low): 1.02
- normalized growth (locus YMR125W, strain sto1, active compounds read low): 1.04
- normalized growth (locus YMR129W, active compounds read low): 1.01
- normalized growth (locus YMR205C, strain PFK2, active compounds read low): 1.03
- normalized growth (locus YMR223W, strain ubp8, active compounds read low): 1.02
- normalized growth (locus YMR231W, strain pep5, active compounds read low): 1.02
- normalized growth (locus YMR307W, strain GAS1, active compounds read low): 0.976
- normalized growth (locus YNL067W, strain RPL9B, active compounds read low): 1.05
- normalized growth (locus YNL071W, strain lat1, active compounds read low): 1
- normalized growth (locus YNL128W, strain TEP1, active compounds read low): 1.03
- normalized growth (locus YNL183C, strain NPR1, active compounds read low): 0.994
- normalized growth (locus YNL209W, strain ssb2, active compounds read low): 1.01
- normalized growth (locus YNL233W, strain BNI4, active compounds read low): 1.03
- normalized growth (locus YNL248C, strain rpa49, active compounds read low): 1.01
- normalized growth (locus YNL250W, strain rad50, active compounds read low): 1.04
- normalized growth (locus YNL271C, strain bni1, active compounds read low): 1.03
- normalized growth (locus YNL298W, strain CLA4, active compounds read low): 1.07
- normalized growth (locus YNL307C, strain MCK1, active compounds read low): 1.03
- normalized growth (locus YNL322C, strain KRE1 (second series), active compounds read low): 1.04
- normalized growth (locus YNR049C, strain mso1, active compounds read low): 1.02
- normalized growth (locus YNR052C, strain pop2, active compounds read low): 1.03
- normalized growth (locus YOL012C, strain htz1): 1.33
- normalized growth (locus YOL147C, strain pex11, active compounds read low): 1
- normalized growth (locus YOR001W, strain rrp6, active compounds read low): 1.02
- normalized growth (locus YOR061W, strain CKA2, active compounds read low): 1.02
- normalized growth (locus YOR069W, strain VPS5, active compounds read low): 1.02
- normalized growth (locus YOR070C, strain gyp1, active compounds read low): 1.03
- normalized growth (locus YOR080W, strain dia2, active compounds read low): 1.01
- normalized growth (locus YOR083W, strain WHI5, active compounds read low): 1.02
- normalized growth (locus YOR106W, strain vam3, active compounds read low): 1.03
- normalized growth (locus YOR136W, strain idh2, active compounds read low): 1.01
- normalized growth (locus YOR144C, strain elg1, active compounds read low): 1.01
- normalized growth (locus YOR184W, strain ser1, active compounds read low): 1.03
- normalized growth (locus YOR231W, strain MKK1, active compounds read low): 0.997
- normalized growth (locus YOR265W, strain rbl2, active compounds read low): 1.02
- normalized growth (locus YOR270C, strain vph1, active compounds read low): 0.997
- normalized growth (locus YOR290C, strain snf2, active compounds read low): 1.02
- normalized growth (locus YOR316C, strain cot1, active compounds read low): 1.01
- normalized growth (locus YPL051W, strain arl3, active compounds read low): 1
- normalized growth (locus YPL078C, strain atp4, active compounds read low): 1.04
- normalized growth (locus YPL106C, strain sse1, active compounds read low): 1.03
- normalized growth (locus YPL240C, strain hsp82, active compounds read low): 1.01
- normalized growth (locus YPL256C, strain CLN2, active compounds read low): 1.05
- normalized growth (locus YPR119W, strain clb2, active compounds read low): 1.01
- normalized growth (locus YPR141C, strain kar3, active compounds read low): 1.02
- normalized growth (locus YPR163C, strain tif3, active compounds read low): 1.02
- normalized growth (locus YPR167C, strain met16, active compounds read low): 1.03
- normalized growth (strain wtn01, active compounds read low): 1
